KB-3-1 cytotox – KB-3-1 parental cell cytotoxicity; hit rate 1.4% among 400,000; Potency, µM (doses to about 46.1 µM), most hits filed as cytotoxic; KB-3-1 viability, CellTiter-Glo ATP luminescence, 72 h; AID 1347075; further: on the % scale 0 is the no-effect control and ±100 the full control effect; nearly all actives have a fitted effect of over 60% in size
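Using CellTiter-Glo luminescence, growth of non-resistant KB-3-1 adenocarcinoma cells is assessed 72 h after pin-tool compound addition at 37 °C. Normalized responses across the concentration series yield fitted curves.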
HepG2 viability – HepG2 cytotoxicity, counter-screen for TGF-b inhibitors; HepG2 CAGA-GFP viability, ATP luminescence, 18 h; AID 588856; hit rate 0.76% among 410,000; Potency, µM (series often up to 46.1 µM), for the others: at the top dose activity change, negative = cytotoxicity, usual class: cytotoxic
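CellTiter-Glo luminescence gave cytotoxicity after 18 hours at 37 degrees C. The cells were HepG2 CAGA-GFP in 1% FBS DMEM, stimulated with 500 pg/mL TGF-beta after compound addition. %Activity was normalised to no-cell wells (complete cell-killing) and DMSO (no toxicity), and curves were fitted and classified.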
ATXN2 expr inh – reduces ATXN2 reporter expression in HEK-293 cells. HEK-293 ATXN2-luciferase reporter, luminescence, 24 h. Potency, µM (top dose mostly 57 µM), inactives show at the top dose activity change, negative = inhibition, hits mostly inhibitors. hit rate 0.72% among 360,000. AID 1745845; further: on the % scale 0 is the no-effect control and ±100 the full control effect; nearly all actives have a fitted effect of over 55% in size
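qHTS (up to 57 uM final) was run with 24 h compound exposure of reporter cells at 37 °C. Each well was multiplexed: SteadyGlo luminescence measured ATXN2-luciferase expression after a fluorogenic Gly-Phe-AFC viability readout (25 uM final).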
ATXN viability – reduces viability in counter-screen for ATXN expression inhibitors; S2 cells (HEK-293 line with an ATXN2-luciferase reporter) viability, CellTiter-Fluor protease fluorescence, 24 h; Potency, µM (highest dose often 56.7 µM), most hits filed as cytotoxic; hit rate 0.49% among 400,000; AID 651635; further: nearly all actives have a fitted effect of over 40% in size
TGFb inhibitor – inhibitors of TGF-b signaling; HepG2 CAGA-GFP TGF-b/SMAD3 reporter, GFP fluorescence, 18 h; TGF-beta stimulated, 500 pg/mL final; Potency, µM (highest dose often 46.1 µM), for inactives: at the top dose activity, negative = inhibition, hits mostly inhibitors; hit rate 1.2% among 410,000; further: on the % scale 0 is the no-effect control and ±100 the full control effect; nearly all actives have a fitted effect of over 65% in size
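Using HEPG2 CAGA-GFP reporter cells at 1000 cells/well, we pinned test compounds, stimulated with recombinant TGF-beta (500 pg/mL final) and measured total well GFP after 18 h.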
KB-V1 cytotox – kills drug-selected multidrug resistant KB-V1 cells; hit rate 3.4% among 400,000; Potency, µM (titrated, usually from 46.1 µM), usual class: cytotoxic; AID 1347076; KB-V1 MDR cells viability, CellTiter-Glo, 72 h; further: on the % scale 0 is the no-effect control and ±100 the full control effect; nearly all actives have a fitted effect of over 60% in size
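In this primary screen, KB-V1 cells overexpressing P-gp are incubated with library compounds (lowest to highest concentration) for 72 h at 37 degrees C before a luminescent ATP viability read.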
* marks the source's active call; other numbers are inactive results; i = inactive; u = inconclusive; x = no result shown; ! = not confirmed by another sample; [ ] = dose if it differs, or a comment. Rows were chosen to be rich in hits. Some 5.9% of all compounds tested hit in one or more screens of this group. The call rests on the fitted dose curve; in most records, active means well fitted curve in the direction sought with a large enough effect; inconclusive means small, poorly fitted or top-dose-only effect, or another doubt; inactive means no such curve, though single readings can be large; an effect the other way counts as inactive or inconclusive. Potency means the concentration at half of the fitted maximal effect.

SMILES	KB-3-1 cytotox	HepG2 viability	ATXN2 expr inh	ATXN viability	TGFb inhibitor	KB-V1 cytotox
Cc1ccc(S(=O)(=O)N2CCN(C(=O)c3ccccc3OCc3c(C)noc3C)CC2)cc1C	i	-8%	5%	i	4%	i
c1cc(CNc2ccc3c(c2)OCO3)ccn1	i	1%	26%	i	3%	i
COc1ccc(-c2cc(C3CCN(CC(O)C(F)(F)F)CC3)[nH]n2)cc1 (stereo not drawn)	i	-34%	x	i	-19%	i
COc1cc(CNC(C)c2ccccc2)cc(Br)c1OCc1ccc(F)cc1 (stereo not drawn)	u	22µM*	u	x	u	u
COc1ccc(C(=O)Nc2cccc3c2CCCC3)cc1	23µM*	-37%	-13%	u	-10%	i
CCN(C(=O)CSc1nc(-c2ccccc2)no1)c1cccc(C)c1	6.5µM*	-90%	u	u	u	i
CCOc1ccc(N2CC(c3nc4ccccc4n3CCCOc3ccccc3)CC2=O)cc1 (stereo not drawn)	i	-8%	u	x	11µM*	i
O=C(N/N=C/c1ccc(F)cc1)c1cc(-c2ccccn2)nc2ccccc12	i	-2%	2%	i	3%	i
COc1ccccc1NC(=O)CCNS(=O)(=O)c1ccc2c(c1)CCN2C(=O)C1CC1	i	13%	0%	i	-1%	i
COc1ccc(NC(=O)CC2NCCNC2=O)c(OC)c1 (stereo not drawn)	i	-13%	-5%	i	-7%	i
O=C(NCCc1c[nH]c2ccccc12)C1CCC(Cn2c(=S)[nH]c3ccccc3c2=O)CC1 (stereo not drawn)	u	-1%	-14%	i	-18%	15µM*
CCOC(=O)CN(C(=O)CNC(=O)c1cccs1)C(C(=O)NC1CCCCC1)c1cccs1 (stereo not drawn)	i	7%	3%	u	-2%	21µM*
O=C(CC(=O)c1ccccn1)c1ccccc1	u	-19%	27%	i	-24%	13µM*
CCC(=O)N1CCc2cc(CNS(=O)(=O)c3ccc(C(C)C)cc3)ccc21	i	-6%	-8%	u	u	i
O=C(O)c1oc2ccccc2c1CSc1ccc(Cl)cc1	i	-6%	-8%	i	12%	i
COc1ccc(C(=O)NCc2ccc3c(c2)CCN3C(=O)c2cccc(C)c2)cc1OC	i	-9%	x	x	1%	i
O=c1cc(N2CCN(c3ccccc3)CC2)[nH]c(=O)n1C1CCCCC1	i	-25%	5µM*	i	-27%	i
COC(=O)[C@@]1(Cc2ccc(F)cc2)[C@H]2c3cc(C(=O)N(C)C)n(CCO)c3C[C@H]2CN1C(=O)c1ccccc1	i	x	6%	i	x	i
CC1(C)Cc2c(sc3nnn(Cc4ccc(Cl)cc4)c(=O)c23)CO1	u	-3%	-15%	i	-19%	6.5µM*
Cc1ccc(Cn2c(=O)c3ccccc3n3c(CCC(=O)O)nnc23)cc1	i	-3%	4%	i	13%	i
CC(C)N(c1ccccc1)c1ccc(NC(=O)[C@@H]2O[C@H](CO)[C@H](O)[C@H](O)[C@H]2O)cc1	i	6%	-7%	i	0%	i
COCC(=O)Nc1cc(C(=O)NC2Cc3ccccc3C2)cc2nc(-c3cccnc3)n(C)c12	x	x	x	i	x	x
CC1CN(CC(=O)NCCC2COc3ccccc3O2)Cc2cc(Cl)ccc2O1 (stereo not drawn)	x	x	x	i	x	x
CCOc1ccc(S(=O)(=O)Nc2ccc3c(c2)c(C(C)=O)c(C)n3S(=O)(=O)c2ccc(OCC)cc2)cc1	x	-12%	x	x	11µM*	x
COc1ccc(OC(F)(F)F)cc1CC1(C)C(=O)Nc2ccc(-c3ccsc3)cc21 (stereo not drawn)	i	-103%	-13%	x	13µM*	i
SMILES	KB-3-1 cytotox	HepG2 viability	ATXN2 expr inh	ATXN viability	TGFb inhibitor	KB-V1 cytotox
N#Cc1ccccc1NC(=O)CSc1nc(-c2ccccc2)cc(C(F)(F)F)c1C#N	i	-16%	-12%	x	20%	i
O=C(N/N=C/c1ccccc1O)c1ccncc1	i	-33%	3.5µM*!	u	-5%	i
CCC(=O)N1CCN(c2ccc(Cl)cc2NC(=O)c2ccc3c(c2)OCCO3)CC1	i	1%	-15%	i	-12%	5.2µM*
O=C(Nc1ccc(Oc2ccccc2)cc1)Nc1nnc(-c2ccncc2)s1	u	x	x	x	x	i
Cc1cc(C)nc(Nc2nc(C(N)Cc3ccc(Cl)cc3)cs2)n1 (stereo not drawn)	i	-95%	u	u	16µM*	u
COc1ccc(CCNC(=O)c2cc(=O)[nH]c3ccc(S(=O)(=O)N4CCCCC4)cc23)cc1OC	x	-2%	x	x	u	x
CS(=O)(=O)c1ccc(C(=O)Nc2cccc(-c3nc4ccccc4[nH]3)c2)cc1	i	-22%	x	i	9%	u
N#CCCN(Cc1ccccc1)C(C(=O)NC1CCCCC1)c1cc2ccccc2o1 (stereo not drawn)	u	3%	-39%	x	13µM*	u
CCn1c(N2CCN(C(=S)NCC(C)C)CC2)nc2ccccc21	i	4%	-15%	i	-1%	10µM*
CCN1CCN(CCCNC(=O)c2ccc(/C=C3/Sc4ccccc4N(Cc4ccccc4F)C3=O)cc2)CC1	u	11µM*	u	i	u	i
CCOC(=O)c1c(NC(=O)c2ccc(S(=O)(=O)N3CCCC(C)C3)cc2)sc2c1CC(C)(C)NC2(C)C (stereo not drawn)	i	13µM*	u	x	u	i
Cc1nc(C)c(C(=O)NCCC(c2ccccc2)c2ccccc2)o1	u	-27%	-25%	i	-22%	8.2µM*
O=C(c1cccc(F)c1F)N1CCOc2ccc(CN3CCN(Cc4ccccn4)CC3)cc2C1	x	x	x	i	x	x
C=CCNC(=S)NNC(=O)c1ccc(Br)cc1	15µM*	12%	-3%	i	-5%	12µM*
CC(C)CN1C(=O)c2ccc(NC(=O)c3cccs3)cc2C1=O	i	-29%	24%	i	-14%	13µM*
Cc1ccc(S(=O)(=O)N(C)CCCC(=O)Nc2ccccn2)cc1	i	6%	-5%	i	-1%	i
CCOC(=O)c1c(NC(=O)CSc2nc3ccccc3s2)sc(C)c1C	i	-13%	-11%	i	-17%	13µM*
COc1ccc(-c2coc3c(C(=O)NCc4ccc(OC)c(OC)c4)cccc23)c(C)c1	i	-7%	u	u	-13%	u
COc1ccc(/C=N/NC(=O)c2ccc(Cn3cc([N+](=O)[O-])cn3)o2)cc1O	i	4%	7%	i	34%	u
O=[N+]([O-])c1cc(C(F)(F)F)ccc1NCCCCNS(=O)(=O)c1ccc(Cl)cc1	u	10µM*	u	u	u	21µM*
